Source: PubChem BioAssay (Tox21)
Several values for one entry are separate records, joined by “and”; a condition that tells them apart may be missing. Equal entries are not always repeated. Results filed as inconclusive are left out. A structure can be active in one record and inactive in another. Activity calls are given as the source filed them. Unless noted, calls follow the shape of the dose curve; as a rule, active = well fitted curve in the direction sought with a large enough effect in the repeat runs; inconclusive = weak or mixed curves; inactive = no such curve, though single readings can be large; an effect the other way counts as inactive or inconclusive.

Tests used:
[1] = molecular target: Acetylcholinesterase (Homo sapiens) (UniProt P22303); experiment: Acetylcholinesterase (AChE) small molecule antagonists: enzyme-based qHTS assay (AID 1347397; calls by dose curve; also: nearly all actives have a fitted effect of over 55% in size); settings: Potency: AChE enzyme activity inhibition
Summary of the method: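 In this quantitative HTS, compounds from the Tox21 10K collection were preincubated 30 min at ambient temperature with recombinant human AChE dispensed at 50 mU/mL. Hydrolysis of acetylthiocholine was then followed for 10 min by DTNB colour development.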

[2] = molecular target: Acetylcholinesterase (Homo sapiens) (UniProt P22303); experiment: Acetylcholinesterase (AChE) small molecule antagonists: fluorescence cell-based qHTS assay (AID 1347398; calls by dose curve; also: nearly all actives have a fitted effect of over 50% in size); settings: Potency: AChE activity
Summary of the method: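 Cells (SH-SY5Y) attached overnight, were dosed with compound or DMSO vehicle for 30 min at 37 C, and then incubated 40 min at room temperature with acetylthiocholine and Thiolite Green; green fluorescence indexed AChE activity.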

[3] = molecular target: Acetylcholinesterase (Homo sapiens) (UniProt P22303); experiment: Acetylcholinesterase (AChE) small molecule antagonists: enzyme-based qHTS assay with human liver microsomes (AID 1347399; calls by dose curve; also: nearly all actives have a fitted effect of over 60% in size); settings: Potency: qHTS inhibition
Summary of the method: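 Recombinant human AChE (50 mU/mL in the enzyme mix) and human liver microsomes (0.25 mg/mL final) were preincubated with compound and NADPH (0.25 mg/mL final) for 30 min at 37 C. Acetylthiocholine/DTNB was then added; thiocholine was read colorimetrically after 10 min at room temperature.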

[4] = molecular target: Cytochrome P450 2D6 (Homo sapiens) (UniProt P10635); experiment: Cytochrome P450 Family 2 Subfamily D Member 6 (CYP2D6) small molecule antagonists: luciferase reporter qHTS assay (AID 1671196); also: nearly all actives have a fitted effect of over 50% in size
Summary of the method: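 Room-temperature luminescent CYP2D6 activity assay: compound preincubated 10 min with enzyme–substrate mix, NADPH-initiated reaction 1 h, detection reagent 20 min before reading.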

[5] = molecular target: Cytochrome P450 2C19 (Homo sapiens) (UniProt P33261); experiment: Cytochrome P450 Family 2 Subfamily C Member 19 (CYP2C19) small molecule antagonists: luciferase reporter qHTS assay (AID 1671197); also: nearly all actives have a fitted effect of over 65% in size
Summary of the method: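 Luminescent readout of CYP2C19 activity: luciferin product detected 20 min after adding detection reagent. Before that, compound and enzyme-substrate mix preincubated 10 min at room temperature; NADPH-regenerating system started a 1 h, 37C reaction. Ketoconazole as positive control.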

[6] = molecular target: Cytochrome P450 2C9 (Homo sapiens) (UniProt P11712); experiment: Cytochrome P450 Family 2 Subfamily C Member 9 (CYP2C9) small molecule antagonists: luciferase reporter qHTS assay (AID 1671198); also: nearly all actives have a fitted effect of over 50% in size
Summary of the method: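 P450-Glo proluciferin substrate with CYP2C9 enzyme; 10 min RT preincubation, then NADPH regeneration 1 h at 37C; luciferin detection reagent 20 min RT, luminescence in relative luminescence units.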

[7] = molecular target: Cytochrome P450 1A2 (Homo sapiens) (UniProt P05177); experiment: Cytochrome P450 Family 1 Subfamily A Member 2 (CYP1A2) small molecule antagonists: luciferase reporter qHTS assay (AID 1671199); also: nearly all actives have a fitted effect of over 50% in size
Summary of the method: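 Room-temperature CYP1A2 reaction with proluciferin substrate: compounds added from DMSO, 10 min preincubation, NADPH regeneration for 1 h. Luciferin detection reagent then added; luminescence recorded as RLU.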

[8] = molecular target: Voltage-gated inwardly rectifying potassium channel KCNH2 (Homo sapiens) (UniProt Q12809); experiment: Human Ether-a-go-go-Related Gene (hERG) channel small molecule antagonists: fluorescence cell-based qHTS assay (AID 1671200); also: nearly all actives have a fitted effect of over 50% in size
Summary of the method: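 Cell line hERG-U2OS; dye FluxOR II, 1 h RT dark; Tl+ stimulus; ex 480/em 540 nm, read each second for 2 min.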

[9] = molecular target: Cytochrome P450 3A4 (Homo sapiens) (UniProt P08684); experiment: Cytochrome P450 Family 3 Subfamily A Member 4 (CYP3A4) small molecule antagonists: luciferase reporter qHTS assay (AID 1671201); also: nearly all actives have a fitted effect of over 50% in size
Summary of the method: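 Room-temperature assay throughout: 10 min compound–enzyme/substrate preincubation, 1 h reaction after NADPH regeneration solution, 20 min detection. Luciferin formed from proluciferin substrate is quantified by luminescence.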

Measured: Potency
Potency is read from the fitted curve at half-maximal effect.

Cytochrome P450 2C19 (Homo sapiens), sequence (P33261 whole entry, looked up): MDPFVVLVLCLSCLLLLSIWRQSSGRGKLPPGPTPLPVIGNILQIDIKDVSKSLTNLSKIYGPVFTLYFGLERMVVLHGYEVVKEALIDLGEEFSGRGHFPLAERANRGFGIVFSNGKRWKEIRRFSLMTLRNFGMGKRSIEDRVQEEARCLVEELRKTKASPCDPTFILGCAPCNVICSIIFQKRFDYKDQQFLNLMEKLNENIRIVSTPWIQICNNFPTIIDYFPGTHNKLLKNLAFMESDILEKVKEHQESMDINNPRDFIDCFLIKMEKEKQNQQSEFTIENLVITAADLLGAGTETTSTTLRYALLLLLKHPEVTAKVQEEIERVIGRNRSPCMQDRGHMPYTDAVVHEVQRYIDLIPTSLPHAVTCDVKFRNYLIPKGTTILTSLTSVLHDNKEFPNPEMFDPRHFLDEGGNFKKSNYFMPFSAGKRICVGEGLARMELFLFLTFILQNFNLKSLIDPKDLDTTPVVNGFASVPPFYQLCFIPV
Cytochrome P450 1A2 (Homo sapiens), sequence (P05177 whole entry, looked up): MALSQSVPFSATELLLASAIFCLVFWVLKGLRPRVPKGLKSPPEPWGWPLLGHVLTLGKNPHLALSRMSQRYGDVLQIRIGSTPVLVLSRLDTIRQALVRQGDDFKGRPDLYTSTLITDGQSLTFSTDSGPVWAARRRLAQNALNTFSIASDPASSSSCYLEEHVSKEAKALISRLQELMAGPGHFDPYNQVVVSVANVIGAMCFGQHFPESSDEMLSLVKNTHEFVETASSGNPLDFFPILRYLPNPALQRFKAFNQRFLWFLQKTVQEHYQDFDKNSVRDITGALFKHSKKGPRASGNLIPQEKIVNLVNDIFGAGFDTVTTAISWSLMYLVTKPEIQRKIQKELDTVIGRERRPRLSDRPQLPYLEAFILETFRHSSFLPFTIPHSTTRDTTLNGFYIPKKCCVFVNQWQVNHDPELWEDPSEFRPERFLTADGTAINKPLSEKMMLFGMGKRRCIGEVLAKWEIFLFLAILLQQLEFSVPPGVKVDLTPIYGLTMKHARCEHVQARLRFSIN
Cytochrome P450 2D6 (Homo sapiens), sequence (P10635 whole entry, looked up): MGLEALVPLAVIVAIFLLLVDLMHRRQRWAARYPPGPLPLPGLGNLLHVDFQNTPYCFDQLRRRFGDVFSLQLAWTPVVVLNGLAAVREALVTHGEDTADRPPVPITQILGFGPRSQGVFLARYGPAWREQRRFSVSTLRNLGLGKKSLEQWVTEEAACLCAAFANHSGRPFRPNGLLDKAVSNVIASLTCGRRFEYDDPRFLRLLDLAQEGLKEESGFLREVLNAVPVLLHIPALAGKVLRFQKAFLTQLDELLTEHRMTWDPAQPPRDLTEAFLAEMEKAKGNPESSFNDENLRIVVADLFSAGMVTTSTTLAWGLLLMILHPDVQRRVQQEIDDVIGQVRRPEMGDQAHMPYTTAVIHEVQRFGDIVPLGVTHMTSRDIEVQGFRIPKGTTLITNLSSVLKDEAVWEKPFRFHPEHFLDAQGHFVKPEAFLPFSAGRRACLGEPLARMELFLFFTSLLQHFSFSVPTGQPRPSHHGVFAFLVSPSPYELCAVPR
Cytochrome P450 2C9 (Homo sapiens), sequence (P11712 whole entry, looked up): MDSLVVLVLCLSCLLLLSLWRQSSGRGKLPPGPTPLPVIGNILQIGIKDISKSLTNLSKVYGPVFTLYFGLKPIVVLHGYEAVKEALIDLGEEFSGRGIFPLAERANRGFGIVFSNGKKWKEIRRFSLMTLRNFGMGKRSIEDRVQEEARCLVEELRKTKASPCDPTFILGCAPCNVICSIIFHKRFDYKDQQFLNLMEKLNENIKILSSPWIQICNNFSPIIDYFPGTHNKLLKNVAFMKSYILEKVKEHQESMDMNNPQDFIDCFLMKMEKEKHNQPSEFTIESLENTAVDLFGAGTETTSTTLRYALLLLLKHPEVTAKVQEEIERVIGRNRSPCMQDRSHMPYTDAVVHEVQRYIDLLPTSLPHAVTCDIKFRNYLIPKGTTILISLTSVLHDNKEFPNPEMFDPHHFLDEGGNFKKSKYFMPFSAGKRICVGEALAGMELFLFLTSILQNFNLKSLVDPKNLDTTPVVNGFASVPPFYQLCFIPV
Voltage-gated inwardly rectifying potassium channel KCNH2 (Homo sapiens), sequence (Q12809 whole entry, looked up): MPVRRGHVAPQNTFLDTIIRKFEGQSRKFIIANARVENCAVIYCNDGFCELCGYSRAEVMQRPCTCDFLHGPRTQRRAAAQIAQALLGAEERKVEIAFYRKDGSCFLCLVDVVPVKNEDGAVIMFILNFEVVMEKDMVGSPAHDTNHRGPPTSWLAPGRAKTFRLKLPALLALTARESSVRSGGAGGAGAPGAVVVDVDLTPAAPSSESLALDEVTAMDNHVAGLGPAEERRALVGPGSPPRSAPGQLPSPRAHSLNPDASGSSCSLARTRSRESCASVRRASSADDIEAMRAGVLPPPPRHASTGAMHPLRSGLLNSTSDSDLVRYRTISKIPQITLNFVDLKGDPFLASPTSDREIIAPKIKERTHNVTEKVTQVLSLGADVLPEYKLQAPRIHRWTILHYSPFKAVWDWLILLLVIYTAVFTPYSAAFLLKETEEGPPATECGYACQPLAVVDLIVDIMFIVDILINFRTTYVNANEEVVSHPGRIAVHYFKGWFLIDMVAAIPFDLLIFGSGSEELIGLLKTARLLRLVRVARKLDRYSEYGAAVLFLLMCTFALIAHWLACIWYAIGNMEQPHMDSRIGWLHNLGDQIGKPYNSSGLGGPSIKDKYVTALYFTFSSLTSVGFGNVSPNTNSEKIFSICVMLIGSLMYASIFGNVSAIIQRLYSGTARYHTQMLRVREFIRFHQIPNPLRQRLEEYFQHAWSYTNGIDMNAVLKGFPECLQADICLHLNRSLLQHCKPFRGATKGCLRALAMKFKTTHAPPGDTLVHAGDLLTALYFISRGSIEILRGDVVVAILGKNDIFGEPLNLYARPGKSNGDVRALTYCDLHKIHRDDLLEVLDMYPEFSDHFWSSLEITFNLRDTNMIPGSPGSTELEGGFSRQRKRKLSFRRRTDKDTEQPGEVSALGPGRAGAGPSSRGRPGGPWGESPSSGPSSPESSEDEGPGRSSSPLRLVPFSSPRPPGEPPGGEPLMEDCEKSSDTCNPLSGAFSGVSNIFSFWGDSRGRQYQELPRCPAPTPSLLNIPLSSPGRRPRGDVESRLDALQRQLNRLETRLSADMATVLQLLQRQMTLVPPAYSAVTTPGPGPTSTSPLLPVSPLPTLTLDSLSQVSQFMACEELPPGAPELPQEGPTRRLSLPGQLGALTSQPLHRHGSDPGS
Acetylcholinesterase (Homo sapiens), sequence (P22303 whole entry, looked up): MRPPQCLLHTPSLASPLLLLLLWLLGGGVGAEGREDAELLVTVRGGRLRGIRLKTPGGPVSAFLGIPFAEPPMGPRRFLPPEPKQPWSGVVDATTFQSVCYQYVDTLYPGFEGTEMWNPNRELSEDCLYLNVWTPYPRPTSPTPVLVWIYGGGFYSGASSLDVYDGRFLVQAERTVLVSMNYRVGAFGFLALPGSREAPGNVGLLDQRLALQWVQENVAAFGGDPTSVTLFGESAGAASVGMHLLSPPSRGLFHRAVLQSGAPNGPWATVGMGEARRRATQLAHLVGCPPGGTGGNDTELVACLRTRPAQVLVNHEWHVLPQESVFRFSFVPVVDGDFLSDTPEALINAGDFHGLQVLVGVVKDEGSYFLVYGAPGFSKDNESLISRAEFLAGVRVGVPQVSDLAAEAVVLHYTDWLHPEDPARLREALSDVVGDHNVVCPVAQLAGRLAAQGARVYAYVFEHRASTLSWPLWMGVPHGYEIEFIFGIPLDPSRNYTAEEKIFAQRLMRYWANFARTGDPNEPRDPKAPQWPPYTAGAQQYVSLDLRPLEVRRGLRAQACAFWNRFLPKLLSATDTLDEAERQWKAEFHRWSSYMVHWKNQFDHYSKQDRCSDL
Cytochrome P450 3A4 (Homo sapiens), sequence (P08684 whole entry, looked up): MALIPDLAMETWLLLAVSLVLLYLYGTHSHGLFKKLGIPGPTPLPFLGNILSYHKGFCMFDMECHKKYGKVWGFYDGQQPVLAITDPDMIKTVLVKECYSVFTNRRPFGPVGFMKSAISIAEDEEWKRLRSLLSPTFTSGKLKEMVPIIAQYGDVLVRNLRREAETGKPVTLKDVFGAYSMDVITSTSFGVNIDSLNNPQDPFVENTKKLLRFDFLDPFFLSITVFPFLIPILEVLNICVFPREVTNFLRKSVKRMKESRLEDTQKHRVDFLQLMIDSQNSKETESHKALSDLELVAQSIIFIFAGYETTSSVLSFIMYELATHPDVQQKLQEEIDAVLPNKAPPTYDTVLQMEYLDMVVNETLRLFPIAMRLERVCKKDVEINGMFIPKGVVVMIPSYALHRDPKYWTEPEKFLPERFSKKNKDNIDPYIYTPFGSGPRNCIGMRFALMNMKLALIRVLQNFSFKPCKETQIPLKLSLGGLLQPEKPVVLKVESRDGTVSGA

CC(C)C(Br)C(=O)NC(N)=O (stereo not drawn)
inactive: [1] | [2] | [3] | [4] | [5] | [6] | [7] | [8] | [9]

CCCCN(CCCC)C(=S)S
active: [4] 1.59 µM
inactive: [1] | [2] | [3] | [5]

Brc1ccc(Oc2ccc(Br)cc2Br)c(Br)c1
inactive: [1] | [2] | [3] | [4] | [8] | [9]
active: [5] 0.142 µM | [6] 12.6 µM | [7] 12.6 µM

Nc1ccc(Cl)cc1C(=O)c1ccccc1F
active: [5] 11 µM | [6] 17.4 µM | [7] 15.5 µM
inactive: [1] | [2] | [3] | [4] | [8]

CSC(=O)c1c(C(F)F)nc(C(F)(F)F)c(C(=O)SC)c1CC(C)C
active: [5] 3.15 µM | [6] 9.97 µM | [7] 3.15 µM
inactive: [1] | [2] | [3] | [4]

O=S1(=O)OCC2C(CO1)C1(Cl)C(Cl)=C(Cl)C2(Cl)C1(Cl)Cl (stereo not drawn)
inactive: [1] | [2] | [3] | [4]
active: [5] 1.59 µM | [6] 15.9 µM | [7] 31.7 µM | [8] 17.4 µM

CC1CCCC1
active: [5] 17.6 µM | [6] 8.8 µM | [7] 39.3 µM
inactive: [1] | [2] | [3] | [4] | [8]

CCCCC/C=C\C/C=C\C/C=C\C/C=C\CCCC(=O)NCC(=O)O
inactive: [1] | [2] | [3] | [5] | [7] | [8]
active: [4] 15.5 µM | [6] 13.8 µM

CN(C)C(=S)SSC(=S)N(C)C
inactive: [1] | [3]
89.4 µM (active) and inactive: [4]
active: [2] 35.1 µM and 39.9 µM and 21.9 µM | [5] 7 µM and 6.33 µM and 3.09 µM | [6] 9.89 µM and 6.33 µM and 2.19 µM | [7] 3.94 µM and 4.48 µM and 2.75 µM | [8] 43 µM and 49 µM | [9] 39.4 µM

Cc1ccc2cc3c(ccc4ccccc43)c3c2c1CC3
inactive: [1] | [2] | [3] | [4] | [8]
active: [5] 40 µM | [6] 5.65 µM | [7] 0.449 µM | [9] 8.96 µM

CCCCc1ccccc1
inactive: [1] | [2] | [3] | [4] | [5] | [6] | [7] | [8]

O=[N+]([O-])C(Br)Br
inactive: [1] | [2] | [3] | [4] | [5] | [6] | [7] | [8]

C[C@]12C/C(=C/O)C(=O)C[C@@H]1CC[C@@H]1[C@@H]2CC[C@@]2(C)[C@H]1CC[C@]2(C)O
active: [6] 35.9 µM and 27.5 µM
inactive: [1] | [2] | [3] | [4] | [5] | [7] | [8]

CC(O)C(=O)[O][Hg][c]1ccccc1 (stereo not drawn)
inactive: [1] | [3]
active: [2] 79.6 µM | [4] 0.448 µM | [5] 6.33 µM | [6] 1.78 µM | [7] 17.8 µM | [8] 17.4 µM | [9] 6.33 µM

c1ccc2nc(N3CCNCC3)ccc2c1
active: [7] 1.23 µM
inactive: [1] | [2] | [3] | [4] | [5] | [6] | [8]

CC(C)[C@@H](Nc1ccc(C(F)(F)F)cc1Cl)C(=O)OC(C#N)c1cccc(Oc2ccccc2)c1 (stereo partly drawn)
inactive: [1] | [2] | [3] | [4] | [7] | [8]
active: [5] 10.8 µM | [6] 6.09 µM

O=NN(CCO)CCO
inactive: [1] | [2] | [3] | [4] | [6] | [7] | [8] | [9]
active: [5] 78.4 µM

CC(Cc1ccc2c(c1)OCO2)NO (stereo not drawn)
inactive: [1] | [2] | [3] | [8]
active: [4] 38.6 µM | [5] 48.6 µM | [6] 34.4 µM | [7] 6.11 µM

CCC(C)c1cccc(C(C)CC)c1O (stereo not drawn)
inactive: [1] | [2] | [3] | [4] | [5] | [8]
active: [6] 15.9 µM | [7] 22.4 µM | [9] 28.3 µM

COC(=O)/C=C(\C)OP(=O)(OC)OC
active: [1] 3.56 µM | [2] 1 µM | [3] 17.8 µM | [4] 31.7 µM | [5] 71 µM
inactive: [6] | [7] | [8] | [9]

CN(C)CCc1c[nH]c2ccccc12
inactive: [1] | [2] | [3] | [5] | [6] | [7] | [8] | [9]
active: [4] 39.6 µM
